PubChem BioAssay (NCATS)
Results filed as inconclusive are left out. A call without a number means that no potency is given here. A number with no mark means an inactive call. Calls of active or inactive are those of the source. Calls follow the shape of the dose curve; as a rule, active = well fitted curve in the direction sought with a large enough effect; inconclusive = small, poorly fitted or top-dose-only effect, or another doubt; inactive = no such curve, though single readings can be large; an effect the other way counts as inactive or inconclusive.

What was measured:
[1] = molecular target: Cytochrome P450 3A7 (Homo sapiens) (UniProt P24462); experiment: Cytochrome P450 family 3 subfamily A member 7 (CYP3A7) small molecule antagonists: luciferase biochemical qHTS assay (AID 1963596); also: nearly all actives have a fitted effect of over 40% in size; also: potency is read from the fitted curve at half-maximal effect
In short: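 Luminescence read-out (relative luminescence units) after 20 min with detection reagent, which stops the reaction. Enzyme, proluciferin substrate and compound preincubated 10 min, RT; NADPH regeneration system then started 1 h reaction. Ketoconazole as positive control.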

[2] = Viability qHTS for spleen associated tyrosine kinase inhibitor (SYKi) naive MV4-11 cells (AID 1963823); also: nearly all actives have a fitted effect of over 40% in size; also: potency is read from the fitted curve at half-maximal effect
In short: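 Seeding of 500 SYKi-naive MV4-11 cells per well onto pre-dispensed compounds preceded a 72 hr incubation at 37 C. Luminescent CellTiter-Glo signal, read after 10 min at room temperature, reflected viable cells.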

[3] = Viability qHTS for spleen associated tyrosine kinase inhibitor (SYKi) drug resistant MV4-11 cells (AID 1963824); also: nearly all actives have a fitted effect of over 35% in size; also: potency is read from the fitted curve at half-maximal effect
In short: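 CellTiter-Glo luminescence, read 10 min after reagent addition, reports viability after a 72 hr compound exposure. Cells are an MV4-11 line made resistant to SYK inhibition, seeded at 500 per well onto compound-containing plates.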

[4] = Quantitative highthroughput screen to assess conditional lethalithy of NOMO1 cells grown in RPMI1640 with untreated serum (RPMI+s) (AID 1963876); also: nearly all actives have a fitted effect of over 35% in size
In short: (§1)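 Each medium arm—HPLM with 10% dialyzed FBS, or RPMI1640 with 5 mM glucose and 10% untreated or dialyzed FBS—was screened against an 11-point, 3-fold compound titration for 48 h at 37 °C, with CellTiter-Glo luminescence as endpoint.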

[5] = Quantitative highthroughput screen to assess conditional lethalithy of NOMO1 cells grown in RPMI1640 with dialyzed fetal bovine serum (RPMI+ds) (AID 1963877); also: series mostly up to about 46 µM; nearly all actives have a fitted effect of over 30% in size
In short: as §1

[6] = Quantitative highthroughput screen to assess conditional lethalithy of NOMO1 cells grown in Human Plasma-Like Medium with dialyzed fetal bovine serum (HPLM+ds) (AID 1963878); also: nearly all actives have a fitted effect of over 35% in size
In short: as §1

[7] = Quantitative highthroughput screen to assess conditional lethalithy of P12 Ichikawa cells grown in Human Plasma-Like Medium with dialyzed fetal bovine serum (HPLM+ds) (AID 1963879); conditions: Potency: viability; also: series mostly up to about 46 µM; nearly all actives have a fitted effect of over 35% in size
In short: as §1

[8] = Quantitative highthroughput screen to assess conditional lethalithy of P12 Ichikawa cells grown in RPMI1640 with dialyzed fetal bovine serum (RPMI+ds) (AID 1963880); conditions: Potency: P12-Ichikawa viability; also: nearly all actives have a fitted effect of over 35% in size
In short: as §1

[9] = Quantitative highthroughput screen to assess conditional lethalithy of P12 Ichikawa cells grown in RPMI1640 with untreated serum (RPMI+s) (AID 1963881); conditions: Potency: viability
In short: as §1

[10] = Quantitative highthroughput screen to assess conditional lethalithy of SEM cells grown in Human Plasma-Like Medium with dialyzed fetal bovine serum (HPLM+ds) (AID 1963882)
In short: as §1

[11] = Quantitative highthroughput screen to assess conditional lethalithy of SEM cells grown in RPMI1640 with unreated serum (RPMI+s) (AID 1963883); also: nearly all actives have a fitted effect of over 35% in size
In short: as §1

[12] = Quantitative highthroughput screen to assess conditional lethalithy of SEM cells grown in RPMI1640 with dialyzed fetal bovine serum (RPMI+ds) (AID 1963884)
In short: as §1

[13] = Cellular viability qHTS for adrenocortical cancer (ACC) cell line SW-13 (AID 1963989); conditions: SW-13 ACC cells viability, CellTiter-Glo, 48 h; activity (max response): active compounds read low; also: nearly all actives have a fitted effect of over 65% in size; also: potency is read from the fitted curve at half-maximal effect;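 as to activity (max response): cells grown in serum-free medium with ITS supplement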
In short: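 SW-13 cells in ITS-supplemented serum-free DMEM were plated overnight, then exposed for 48 h at 37C to compound titrations (up to 46 uM final). Viability was read by CellTiter-Glo luminescence; four-parameter logistic fits gave IC50 and efficacy.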

[14] = Cellular viability qHTS for adrenocortical cancer (ACC) cell line NCI-H295R (AID 1963990); also: nearly all actives have a fitted effect of over 60% in size; also: potency is read from the fitted curve at half-maximal effect
In short: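 Luminescent ATP read-out (CellTiter-Glo, 20 min RT) after 48 h drug exposure of NCI-H295R cells; a titration up to 46 uM final. Data normalized to doxorubicin (100% inhibition) and DMSO (0%); 4-parameter fit gives IC50, max response.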

Sequence of Cytochrome P450 3A7 (Homo sapiens) (P24462 whole entry, looked up): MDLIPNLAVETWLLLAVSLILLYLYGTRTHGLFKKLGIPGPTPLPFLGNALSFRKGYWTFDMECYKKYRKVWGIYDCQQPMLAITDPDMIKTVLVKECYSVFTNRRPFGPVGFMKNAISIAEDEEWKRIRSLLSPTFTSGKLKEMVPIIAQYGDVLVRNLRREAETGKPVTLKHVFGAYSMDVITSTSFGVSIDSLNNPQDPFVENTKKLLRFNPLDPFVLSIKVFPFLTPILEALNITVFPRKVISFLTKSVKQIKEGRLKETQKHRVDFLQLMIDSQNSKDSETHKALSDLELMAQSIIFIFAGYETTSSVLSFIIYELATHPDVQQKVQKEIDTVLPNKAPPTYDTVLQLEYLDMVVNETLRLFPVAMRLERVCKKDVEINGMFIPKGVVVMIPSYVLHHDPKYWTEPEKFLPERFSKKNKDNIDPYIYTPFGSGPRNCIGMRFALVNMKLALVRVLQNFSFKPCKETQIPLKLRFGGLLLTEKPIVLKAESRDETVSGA

For `CC1(C)Oc2ncnc(N)c2N=C1c1ccc(C2CCC(CC(=O)O)CC2)cc1` (centres undefined), the Potency [1] was “inactive”, the Potency [2] was “inactive” and the Potency [3] was “inactive”.
For `Cc1nc2c([nH]1)CCN(C(=O)c1ccc(NC(=O)c3ccccc3-c3ccccc3)cc1)c1ccccc1-2`, the Potency [1] was “inactive”, the Potency [2] was 18.4 µM (active) and the Potency [3] was 13.2 µM (active). The Potency [4] was “inactive”, the Potency [5] was “inactive” and the Potency [6] was “inactive”. For the same compound, the Potency [7] was “inactive”, the Potency [8] was “inactive” and the Potency [9] was “inactive”. For the same compound, the Potency [10] was “inactive”, the Potency [11] was “inactive” and the Potency [12] was “inactive”. The activity (max response) [13] was -19.1% and the Potency [14] was “inactive”.
For `CC(C)c1noc(C2CCN(c3ncnc(Nc4ccc(S(C)(=O)=O)cc4F)c3[N+](=O)[O-])CC2)n1`, the Potency [1] was “inactive”, the Potency [2] was “inactive” and the Potency [3] was “inactive”.
In the case of `COc1ccc(C(=O)c2ccccc2)c(O)c1`, the Potency [1] is reported as “inactive”, the Potency [2] is reported as “inactive” and the Potency [3] is reported as “inactive”.
In the case of `N[C@@H](CC(=O)Nc1ccc(Oc2cc(F)c(F)cc2Br)cc1)C(=O)O`, the Potency [1] is reported as “inactive”, the Potency [2] is reported as “inactive” and the Potency [3] is reported as “inactive”.
With `COC(=O)C(Cc1ccc(OCCn2c(=O)sc3cc(C(=O)c4ccccc4)ccc32)cc1)C(=O)OC` the Potency [1] was “inactive”, the Potency [2] was 23.1 µM (active) and the Potency [3] was 18.4 µM (active).
For `CC(C)(C)NCc1cc(Nc2ccnc3cc(Cl)ccc23)c2c(c1O)CCCC2`, the activity change, negative = inhibition [1] was -5.38% [at 11.5 µM], the viability (% of control) [2] was 90.1% [at 0.588 µM] and the viability, % of control [3] was 102% [at 0.588 µM].
In the case of `O=C(NCCCCN1CCN(c2cccc(Cl)c2Cl)CC1)c1cc2ccccc2s1`, the Potency [1] is reported as 2.82 µM (active), the Potency [2] is reported as 23.1 µM (active) and the Potency [3] is reported as 23.1 µM (active).
With `COC(=O)C1=C(C)NC(C)=C(C(=O)OCCN2CCN(C(c3ccccc3)c3ccccc3)CC2)C1c1cccc([N+](=O)[O-])c1` (centres undefined) the Potency [1] was “inactive”, the Potency [2] was 11.9 µM (active) and the Potency [3] was 6.68 µM (active). For the same compound, the Potency [4] was “inactive”, the Potency [5] was “inactive” and the Potency [6] was “inactive”. For the same compound, the Potency [7] was “inactive”, the Potency [8] was “inactive” and the Potency [9] was “inactive”. The Potency [10] was “inactive”, the Potency [11] was “inactive” and the Potency [12] was “inactive”. The Potency [13] was 4.47 µM (active) and the Potency [14] was 3.98 µM (active).
